Laboratory results published in PubChem BioAssay (NCI).
About 83,000 compounds went through this panel and 20% of them were active in at least one assay; those are over-represented in the sample as a whole.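 The test compound was applied at a single concentration to cells in 96-well plates for 48 hours, and percent growth was recorded.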 Calls of active or inactive are those of the source. Rule for the calls: active = growth percent below 10; inactive = the rest.

What follows are compounds tested on NCI-H460 lung (assay: NCI-60 one-dose screen, 48 h (100 = growth as untreated, 0 = no growth, -100 = all killed)). Settings: 10 µM unless noted.
`O=C(Nc1ccccc1)Nc1ncnc2c1ncn2-c1ccc(Cl)cc1` was tested, and the growth was 46.3% (inactive). For `CC(C)c1ccc(C(=O)Nc2nc3ccc(O)c(CN(C)C)c3s2)cc1`, the growth was 59.5% (inactive). For `Cc1ccc(Nn2c(SCC(=O)Nc3nc(-c4ccccc4)cs3)nc(C)c2C)cc1`, the growth was 78.1% (inactive). `N#CC(C#N)N=Nc1ccc(Br)cc1` was tested, and the growth was 95.8% (inactive). With `CCN1C(=S)N(c2ccccc2)C2C1NN=c1s/c(=C3\C(=O)N(C(C)C)c4ccccc43)c(=O)n12` (stereo not drawn) the growth was 47.8% (inactive). `CSc1nc2ccccc2cc1/C=[N+](\[O-])c1ccccc1` was tested, and the growth was 92.1% (inactive). In the case of `CN1CCN(c2cc(Nc3cc(C4CC4)[nH]n3)nc(Nc3ccc(CC(=O)NCc4cccc(F)c4)cc3)n2)CC1`, the growth was 13% (inactive). In the case of `C=CCN=c1sc2c(n1NC(=O)c1cc3ccc1CCc1ccc(cc1)CC3)C(=O)c1ccccc1C2=O`, the growth was 12.7% (inactive). In the case of `Cn1cc(-c2csc(-c3cn(C(=O)OC(C)(C)C)c4ccc(Br)cc34)n2)c2ccnc(Cl)c21`, the growth was 68.7% (inactive). In the case of `CSc1oc(C)nc1[P+](c1ccccc1)(c1ccccc1)c1ccccc1`, the growth was 37.3% (inactive). For `C=C1C(=O)O[C@H]2[C@H]1CC/C(Cn1cc(-c3ccccc3)nn1)=C\CC[C@@]1(C)O[C@@H]21`, the growth was 51.8% (inactive). In the case of `O=S(=O)(c1ccccc1)n1cc2c(c1)-c1nc(Nc3ncccn3)sc1CC2`, the growth was 68.4% (inactive). With `Cc1[nH]c(C(=O)Nc2ccccc2OC2CCNCC2)c(Cl)c1Cl` the growth was 5.07% (active). In the case of `COc1ccc(-c2cc(-c3ccc(Cl)cc3)c(C#N)c(=O)n2Cc2ccc(C(=O)Nc3ccccc3N)cc2)cc1`, the growth was 94.6% (inactive). For `O=C(CN1CCCCC1)Nc1nc(-c2cc3ccccc3oc2=O)cs1`, the growth was 103% (inactive). For `Oc1ccc(Cl)cc1/C=N\NC(=S)N/N=C/c1cc(Cl)ccc1O`, the growth was 14.7% (inactive). For `COC12C=C/C(=C(/C(=O)OCc3ccncn3)C(=O)CCCCCCCCC3(OC)C=C/C(=C(/C(=O)OCc4ccncn4)C(=O)CCCCCCCC1)O3)O2`, the growth was 1.29% (active). In the case of `COc1ccc2c(c1)N(CCO)C1=C(C(=O)OC1)C2c1cccc(F)c1` (stereo not drawn), the growth was 6.1% (active). For `CC(=O)Oc1ccc(/C(=C(\C)c2ccc(Cl)cc2)c2ccc(OCCN3CCCCC3)cc2)cc1`, the growth was 20.2% (inactive). In the case of `O=C(N(c1ccccc1)c1ccccc1)n1cc(I)c2nc(Cl)nc(Cl)c21`, the growth was 43.8% (inactive). `N#Cc1nc(-c2ccccc2)oc1S(=O)(=O)N1CCN(c2ccccc2)CC1` was tested, and the growth was 97.8% (inactive). `Cc1ccc(NC(=O)c2sc3nc(C)c(Br)c(C)c3c2N)cc1` was tested, and the growth was 54.4% (inactive). `O=C(CN1C(=O)S/C(=C\C(Cl)=C\c2ccccc2)C1=O)NCCc1ccc(O)cc1` was tested, and the growth was 45.7% (inactive). `O=C(/C=C/c1cn(-c2ccccc2)nc1-c1ccc(Cl)cc1)c1ccc(F)cc1` was tested, and the growth was 74% (inactive). For `CCOC(=O)c1c(NC(=O)c2cccc(C(F)(F)F)c2)sc2c(CN(C)C)c(O)ccc12`, the growth was 2.61% (active). With `N#Cc1c(-c2ccccc2)cc(-c2ccc(Nc3nc(Nc4ccc(Cl)cc4)nc(Nc4ccc(Cl)cc4)n3)cc2)nc1N` the growth was 48.2% (inactive). For `O=C(/C=C/c1cccs1)Nc1ncc(Cc2ccccc2F)s1`, the growth was 12.9% (inactive). With `O=S(=O)(Nc1cc(Cl)ccc1Cl)c1ccc(-c2cnc(C3CC3)o2)cc1` the growth was 24.8% (inactive). In the case of `CCOC(=O)c1ccc2c(c1)nc(-c1ccccc1)n2C1CCCCC1`, the growth was 107% (inactive). `CC(=O)N1N=C(c2ccc(C(F)(F)F)c(F)c2)CC1c1[nH]c(C)c(C(=O)NCC(F)(F)F)c1C` (stereo not drawn) was tested, and the growth was 52.1% (inactive). For `O=C(CN1C(=O)S/C(=C\c2ccccc2)C1=O)Nc1ncc(Cc2ccccc2Cl)s1`, the growth was 110% (inactive). `COc1cc(OCc2cccc(Br)c2C)cc(OC)c1C=O` was tested, and the growth was 75.8% (inactive). For `COc1cc(NS(=O)(=O)c2ccc(-c3cnc(C4CC4)o3)cc2)ccc1F`, the growth was 18.7% (inactive). For `COC1=CC(c2ccc[nH]2)=N/C1=C\c1[nH]c(C)c(CC(=O)OCc2ccccc2)c1CCC(=O)OCc1ccccc1`, the growth was 12.2% (inactive). With `Clc1cccc(Nc2ncnc3ccc(-c4cnc5[nH]ccc5c4)cc23)c1` the growth was 78.3% (inactive). For `COc1cc2ncnc(Nc3ccc(F)c(Cl)c3)c2cc1OCC(=O)N1CCN(c2ccccc2)CC1`, the growth was 95.6% (inactive). For `O=C1Nc2ccccc2/C1=C/c1nc2ccccc2c(=O)[nH]1`, the growth was 95.1% (inactive). With `CNc1nnc2n(-c3ccccc3)c(=O)c3cnn(-c4ccccc4)c3n12` the growth was 106% (inactive). In the case of `C=C1C(=O)O[C@H]2[C@H]1CC/C(COC(=O)c1cc3ccccc3s1)=C\CC[C@@]1(C)O[C@@H]21`, the growth was -57.3% (active).

The compounds below were run on HOP-92 NSCLC in the same assay as above. Settings: 10 µM unless noted.
For `O=C(Nc1ccccc1)Nc1ncnc2c1ncn2-c1ccc(Cl)cc1`, the growth was 97.3% (inactive). In the case of `CC(C)c1ccc(C(=O)Nc2nc3ccc(O)c(CN(C)C)c3s2)cc1`, the growth was 81.7% (inactive). `Cc1ccc(Nn2c(SCC(=O)Nc3nc(-c4ccccc4)cs3)nc(C)c2C)cc1` was tested, and the growth was 59.9% (inactive). With `N#CC(C#N)N=Nc1ccc(Br)cc1` the growth was -34.1% (active). `CCN1C(=S)N(c2ccccc2)C2C1NN=c1s/c(=C3\C(=O)N(C(C)C)c4ccccc43)c(=O)n12` (stereo not drawn) was tested, and the growth was 100% (inactive). For `CSc1nc2ccccc2cc1/C=[N+](\[O-])c1ccccc1`, the growth was 53.2% (inactive). In the case of `CN1CCN(c2cc(Nc3cc(C4CC4)[nH]n3)nc(Nc3ccc(CC(=O)NCc4cccc(F)c4)cc3)n2)CC1`, the growth was -15.6% (active). For `C=CCN=c1sc2c(n1NC(=O)c1cc3ccc1CCc1ccc(cc1)CC3)C(=O)c1ccccc1C2=O`, the growth was 21.5% (inactive). With `Cn1cc(-c2csc(-c3cn(C(=O)OC(C)(C)C)c4ccc(Br)cc34)n2)c2ccnc(Cl)c21` the growth was 58.8% (inactive). With `CSc1oc(C)nc1[P+](c1ccccc1)(c1ccccc1)c1ccccc1` the growth was 59.9% (inactive). `C=C1C(=O)O[C@H]2[C@H]1CC/C(Cn1cc(-c3ccccc3)nn1)=C\CC[C@@]1(C)O[C@@H]21` was tested, and the growth was -69.9% (active). With `O=S(=O)(c1ccccc1)n1cc2c(c1)-c1nc(Nc3ncccn3)sc1CC2` the growth was 22% (inactive). In the case of `Cc1[nH]c(C(=O)Nc2ccccc2OC2CCNCC2)c(Cl)c1Cl`, the growth was -2.05% (active). For `COc1ccc(-c2cc(-c3ccc(Cl)cc3)c(C#N)c(=O)n2Cc2ccc(C(=O)Nc3ccccc3N)cc2)cc1`, the growth was 54.1% (inactive). In the case of `O=C(CN1CCCCC1)Nc1nc(-c2cc3ccccc3oc2=O)cs1`, the growth was 98.7% (inactive). For `Oc1ccc(Cl)cc1/C=N\NC(=S)N/N=C/c1cc(Cl)ccc1O`, the growth was 40.1% (inactive). For `COC12C=C/C(=C(/C(=O)OCc3ccncn3)C(=O)CCCCCCCCC3(OC)C=C/C(=C(/C(=O)OCc4ccncn4)C(=O)CCCCCCCC1)O3)O2`, the growth was -53.6% (active). In the case of `COc1ccc2c(c1)N(CCO)C1=C(C(=O)OC1)C2c1cccc(F)c1` (stereo not drawn), the growth was 57.4% (inactive). For `CC(=O)Oc1ccc(/C(=C(\C)c2ccc(Cl)cc2)c2ccc(OCCN3CCCCC3)cc2)cc1`, the growth was 49.4% (inactive). `O=C(N(c1ccccc1)c1ccccc1)n1cc(I)c2nc(Cl)nc(Cl)c21` was tested, and the growth was 71.8% (inactive). In the case of `N#Cc1nc(-c2ccccc2)oc1S(=O)(=O)N1CCN(c2ccccc2)CC1`, the growth was 116% (inactive). With `Cc1ccc(NC(=O)c2sc3nc(C)c(Br)c(C)c3c2N)cc1` the growth was -5.03% (active). For `O=C(CN1C(=O)S/C(=C\C(Cl)=C\c2ccccc2)C1=O)NCCc1ccc(O)cc1`, the growth was 15.6% (inactive). `O=C(/C=C/c1cn(-c2ccccc2)nc1-c1ccc(Cl)cc1)c1ccc(F)cc1` was tested, and the growth was 99.2% (inactive). For `CCOC(=O)c1c(NC(=O)c2cccc(C(F)(F)F)c2)sc2c(CN(C)C)c(O)ccc12`, the growth was -1.17% (active). `N#Cc1c(-c2ccccc2)cc(-c2ccc(Nc3nc(Nc4ccc(Cl)cc4)nc(Nc4ccc(Cl)cc4)n3)cc2)nc1N` was tested, and the growth was -72.5% (active). With `O=C(/C=C/c1cccs1)Nc1ncc(Cc2ccccc2F)s1` the growth was 60% (inactive). With `O=S(=O)(Nc1cc(Cl)ccc1Cl)c1ccc(-c2cnc(C3CC3)o2)cc1` the growth was 40.4% (inactive). In the case of `CCOC(=O)c1ccc2c(c1)nc(-c1ccccc1)n2C1CCCCC1`, the growth was 91.7% (inactive). With `CC(=O)N1N=C(c2ccc(C(F)(F)F)c(F)c2)CC1c1[nH]c(C)c(C(=O)NCC(F)(F)F)c1C` (stereo not drawn) the growth was 52.4% (inactive). `O=C(CN1C(=O)S/C(=C\c2ccccc2)C1=O)Nc1ncc(Cc2ccccc2Cl)s1` was tested, and the growth was 108% (inactive). For `COc1cc(OCc2cccc(Br)c2C)cc(OC)c1C=O`, the growth was 90.6% (inactive). For `COc1cc(NS(=O)(=O)c2ccc(-c3cnc(C4CC4)o3)cc2)ccc1F`, the growth was 33.8% (inactive). With `COC1=CC(c2ccc[nH]2)=N/C1=C\c1[nH]c(C)c(CC(=O)OCc2ccccc2)c1CCC(=O)OCc1ccccc1` the growth was -26.1% (active). For `Clc1cccc(Nc2ncnc3ccc(-c4cnc5[nH]ccc5c4)cc23)c1`, the growth was 94.5% (inactive). With `COc1cc2ncnc(Nc3ccc(F)c(Cl)c3)c2cc1OCC(=O)N1CCN(c2ccccc2)CC1` the growth was 86.8% (inactive). With `O=C1Nc2ccccc2/C1=C/c1nc2ccccc2c(=O)[nH]1` the growth was 94.1% (inactive). With `CNc1nnc2n(-c3ccccc3)c(=O)c3cnn(-c4ccccc4)c3n12` the growth was 78.3% (inactive). For `C=C1C(=O)O[C@H]2[C@H]1CC/C(COC(=O)c1cc3ccccc3s1)=C\CC[C@@]1(C)O[C@@H]21`, the growth was -74.4% (active).
